According to PubChem BioAssay (NCATS):
Several values for one entry are separate records, joined by “and”; a condition that tells them apart may be missing. Equal values may be shown once. Records with an inconclusive call do not appear. A call without a number means that no potency is given here. More than one record can exist for a structure, and the calls need not agree. Unmarked numbers belong to inactive results. Activity calls are given as the source filed them. Calls come from the whole dose curve; as a rule, active = well fitted inhibition curve with a large enough effect; inconclusive = small, poorly fitted or top-dose-only effect; inactive = flat fitted curve, though single readings scatter.

Assays:
CRL-7250 = normal cell line; experiment: Cytotoxic Profiling of Annotated Libraries Using Quantitative High-Throughput Screening (AID 1296008); details: Five cell lines viability, CellTiter-Glo ATP luminescence, 48-72 h; max response: stronger effect = lower value; note: potency is the fitted concentration of half-maximal effect
Outline: (§1)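 Compounds were pin-transferred onto cells and incubated 48 or 72 hr at 37 degree Celsius, 95% humidity. CellTiter-Glo was added, plates sat 10 min at room temperature, then ATP-coupled luminescence was imaged as the viability read-out.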

HEK293 = experiment: as above; details: Five cell lines viability, CellTiter-Glo ATP luminescence, 48-72 h; max response: stronger effect = lower value
Outline: as §1

HaCat = experiment: as above; details: Five cell lines viability, CellTiter-Glo ATP luminescence, 48-72 h; max response: stronger effect = lower value
Outline: as §1

KB-3-1 = experiment: as above; details: Five cell lines viability, CellTiter-Glo ATP luminescence, 48-72 h; max response: stronger effect = lower value
Outline: as §1

GB4 = experiment: qHTS profiling for inhibitors of Plasmodium falciparum proliferation (AID 504749); details: P. falciparum in erythrocytes, SYBR Green DNA, 72 h; series mostly up to 28.7 µM
Outline: (§2)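 P. falciparum-infected erythrocytes (0.3% parasitemia, 2.5% hematocrit final) were exposed to compounds for 72 h at 37 C in 5% CO2, then lysed with SYBR Green buffer overnight at room temperature; parasite DNA fluorescence was normalized to artemisinin and DMSO controls.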

HB3 = experiment: as above; details: P. falciparum in erythrocytes, SYBR Green DNA, 72 h; series mostly up to 28.7 µM
Outline: as §2

ICS = experiment: as above; details: P. falciparum in erythrocytes, SYBR Green DNA, 72 h; series mostly up to 28.7 µM
Outline: as §2

JCK = experiment: as above; details: P. falciparum in erythrocytes, SYBR Green DNA, 72 h; series mostly up to 28.7 µM
Outline: as §2

N140 = experiment: as above; details: P. falciparum in erythrocytes, SYBR Green DNA, 72 h; series mostly up to 28.7 µM
Outline: as §2

P93_24 = experiment: as above; details: P. falciparum in erythrocytes, SYBR Green DNA, 72 h; series mostly up to 28.7 µM
Outline: as §2

P94_40 = experiment: as above; details: P. falciparum in erythrocytes, SYBR Green DNA, 72 h; series mostly up to 28.7 µM
Outline: as §2

PAD = experiment: as above; details: P. falciparum in erythrocytes, SYBR Green DNA, 72 h; series mostly up to 28.7 µM
Outline: as §2

PC15 = experiment: as above; details: P. falciparum in erythrocytes, SYBR Green DNA, 72 h; series mostly up to 28.7 µM
Outline: as §2

PC26 = experiment: as above; details: P. falciparum in erythrocytes, SYBR Green DNA, 72 h; series mostly up to 28.7 µM
Outline: as §2

PC49 = experiment: as above; details: P. falciparum in erythrocytes, SYBR Green DNA, 72 h; series mostly up to 28.7 µM
Outline: as §2

SC27B = experiment: as above; details: P. falciparum in erythrocytes, SYBR Green DNA, 72 h; series mostly up to 28.7 µM
Outline: as §2

TAB109 = experiment: as above; details: P. falciparum in erythrocytes, SYBR Green DNA, 72 h; series mostly up to 28.7 µM
Outline: as §2

TAB113 = experiment: as above; details: P. falciparum in erythrocytes, SYBR Green DNA, 72 h; series mostly up to 28.7 µM
Outline: as §2

TAB165 = experiment: as above; details: P. falciparum in erythrocytes, SYBR Green DNA, 72 h; series mostly up to 28.7 µM
Outline: as §2

W2 = experiment: as above; details: P. falciparum in erythrocytes, SYBR Green DNA, 72 h; series mostly up to 28.7 µM
Outline: as §2
Note: nearly all actives have a fitted effect of over 60% in size.

Question: With `Cc1c(NC(=O)c2ccc(C(C)(C)C)cc2)cccc1-c1cn(C)c(=O)c(Nc2ccc(C(=O)N3CCOCC3)cc2)n1` as the compound, how does the max response (CRL-7250) read?
Answer: 2.1%

Question: What about the outcome (CRL-7250) of the same compound?
Answer: inactive

Question: And the Potency (HEK293)?
Answer: 11.8 µM (active)

Question: And the max response (HaCat)?
Answer: -8.79%

Question: And the max response (KB-3-1)?
Answer: 3.17% and -18.9%

Question: For `CS(=O)c1ccc(-c2nc(-c3ccc(F)cc3)c(-c3ccncc3)[nH]2)cc1` (stereo unspecified), which Potency (CRL-7250) is on record?
Answer: 19.1 µM (active)

Question: What about the outcome (CRL-7250) of the same compound?
Answer: inactive

Question: What about the Potency (HEK293) of the same compound?
Answer: 8.55 µM (active)

Question: What about the outcome (HEK293) of the same compound?
Answer: inactive

Question: And the max response (HaCat)?
Answer: 2.48%

Question: What about the outcome (KB-3-1) of the same compound?
Answer: inactive

Question: With `O=C(NCc1ccncc1)C12C[C@H]3C[C@@H](C1)CC(c1ccc(Cl)cc1)(C3)C2` as the compound, how does the max response (CRL-7250) read?
Answer: -10.8%

Question: What about the Potency (HEK293) of the same compound?
Answer: 10.5 µM (active)

Question: For `O=c1cc(-c2ccccc2)oc2cc(O)cc(O)c12`, which max response (CRL-7250) is on record?
Answer: -20.5%

Question: What about the Potency (HEK293) of the same compound?
Answer: 8.33 µM (active)

Question: `O=C1NC(=O)C(=Cc2ccc3c(c2)OC(F)(F)O3)S1` was tested. Which max response (CRL-7250) did it give?
Answer: -15.6%

Question: What about the max response (HEK293) of the same compound?
Answer: -24.8%

Question: What about the max response (HaCat) of the same compound?
Answer: -0.402%

Question: How did the max response (CRL-7250) turn out when `CO[C@H]1C[C@@H]2CC[C@@H](C)[C@@](O)(O2)C(=O)C(=O)N2CCCC[C@@H]2C(=O)O[C@H]([C@H](C)C[C@@H]2CC[C@H](OCCO)[C@H](OC)C2)CC(=O)[C@H](C)C=C(C)[C@@H](O)[C@@H](OC)C(=O)[C@H](C)C[C@H](C)C=CC=CC=C1C` was run?
Answer: -75.3%

Question: What about the Potency (HEK293) of the same compound?
Answer: 0.0017 µM (active)

Question: And the max response (HaCat)?
Answer: -15.8%

Question: With `O=C(NC1CCOCC1)c1ccc(-c2cc(-c3cn[nH]c3-c3ccccn3)ccn2)cc1` as the compound, how does the max response (CRL-7250) read?
Answer: -5.17%

Question: And the outcome (CRL-7250)?
Answer: inactive

Question: And the max response (HEK293)?
Answer: -15.5%

Question: And the max response (HaCat)?
Answer: 2.12%

Question: What about the outcome (HaCat) of the same compound?
Answer: inactive

Question: And the max response (KB-3-1)?
Answer: -6.4% and 1.2%

Question: For `C=C1C(=O)[C@@]23C(CC[C@@H]1[C@H]2O)[C@@]12CO[C@]3(O)[C@@H](O)[C@@H]1C(C)(C)CC[C@@H]2O` (stereo partly specified), which Potency (CRL-7250) is on record?
Answer: 18.4 µM (active)

Question: What about the Potency (HEK293) of the same compound?
Answer: 13.2 µM (active) and 8.2 µM (active)

Question: Which max response (CRL-7250) does the source give for `CCOC(=O)C1=C(N)Oc2ccc(Br)cc2C1C(C#N)C(=O)OCC` (stereo unspecified) here?
Answer: 2.39% and -0.818% and 2%

Question: What about the max response (HEK293) of the same compound?
Answer: -11.5% and -3.28%

Question: And the outcome (HEK293)?
Answer: inactive

Question: What about the max response (HaCat) of the same compound?
Answer: -16.4%

Question: And the outcome (HaCat)?
Answer: inactive

Question: And the max response (KB-3-1)?
Answer: -1.43%

Question: And the outcome (KB-3-1)?
Answer: inactive

Question: Which results are given for `O=C(Nc1cccc(Br)c1)c1cccc(S(=O)(=O)N2CCCCCC2)c1`?
Answer: Potency (CRL-7250): 23.1 µM (active); Potency (HEK293): 13.2 µM (active) and 9.2 µM (active); max response (HaCat): 4.06% and -1.39%

Question: Which Potency (CRL-7250) does the source give for `NS(=O)(=O)c1cccc2c1C(=O)c1cccc(O)c1C2=O` here?
Answer: 0.526 µM (active)

Question: What about the Potency (HEK293) of the same compound?
Answer: 16.6 µM (active)

Question: Which results are given for `NC(=O)c1ccc2nc(-c3ccc(Oc4ccc(Cl)cc4)cc3)[nH]c2c1`?
Answer: max response (CRL-7250): -25.5%; outcome (CRL-7250): inactive; max response (HaCat): -0.499%; outcome (HaCat): inactive

Question: What does the source list for `COc1ncc(-c2ccc3nccc(-c4ccnnc4)c3c2)cc1NS(=O)(=O)c1ccc(F)cc1F`?
Answer: max response (CRL-7250): -92.9%; Potency (HEK293): 0.0206 µM (active); max response (HEK293): -126%; Potency (HaCat): 0.0065 µM (active); max response (HaCat): -157%; Potency (KB-3-1): 590 nM (active) and 103 nM (active)

Question: Which Potency (GB4) does the source give for `C[C@@H](O)[C@H]1C(=O)N2C(C(=O)O)=C(S[C@@H]3CN[C@H](C(=O)N(C)C)C3)[C@H](C)[C@H]12` here?
Answer: inactive

Question: What about the Potency (HB3) of the same compound?
Answer: inactive

Question: What about the Potency (ICS) of the same compound?
Answer: inactive

Question: What about the outcome (JCK) of the same compound?
Answer: inactive

Question: What about the Potency (N140) of the same compound?
Answer: inactive

Question: What about the outcome (P93_24) of the same compound?
Answer: inactive

Question: And the Potency (P94_40)?
Answer: inactive

Question: What about the outcome (PAD) of the same compound?
Answer: inactive

Question: What about the outcome (PC15) of the same compound?
Answer: inactive

Question: What about the Potency (PC26) of the same compound?
Answer: inactive

Question: What about the outcome (PC49) of the same compound?
Answer: inactive

Question: And the Potency (SC27B)?
Answer: inactive

Question: What about the outcome (TAB109) of the same compound?
Answer: inactive

Question: And the Potency (TAB113)?
Answer: inactive

Question: And the Potency (TAB165)?
Answer: inactive

Question: And the Potency (W2)?
Answer: inactive

Question: And the max response (CRL-7250)?
Answer: 3.74%

Question: What about the outcome (CRL-7250) of the same compound?
Answer: inactive

Question: What about the outcome (HEK293) of the same compound?
Answer: inactive

Question: And the max response (HaCat)?
Answer: -2.71%

Question: And the outcome (HaCat)?
Answer: inactive

Question: What about the max response (KB-3-1) of the same compound?
Answer: -4.18%

Question: Which results are given for `COc1ccccc1N1CCN(CCCNc2cc(=O)n(C)c(=O)n2C)CC1`?
Answer: Potency (GB4): inactive; Potency (HB3): inactive; Potency (ICS): inactive; outcome (JCK): inactive; Potency (N140): inactive; outcome (P93_24): inactive; Potency (P94_40): inactive; outcome (PAD): inactive; outcome (PC15): inactive; Potency (PC26): inactive; outcome (PC49): inactive; Potency (SC27B): inactive; outcome (TAB109): inactive; Potency (TAB113): inactive; Potency (TAB165): inactive; Potency (W2): inactive; max response (CRL-7250): -0.41%; outcome (CRL-7250): inactive; outcome (HEK293): inactive; outcome (HaCat): inactive; max response (KB-3-1): 10% and -5.34% and -7.87%

Question: Which results are given for `COc1cc2ncnc(-n3nc(-c4ccccn4)nc3N)c2cc1OC`?
Answer: Potency (CRL-7250): 3.55 µM (active); max response (CRL-7250): -12.8%; outcome (HEK293): inactive; Potency (HaCat): 3.17 µM (active); outcome (HaCat): inactive; outcome (KB-3-1): inactive

Question: With `CCNc1cc(NC2CCC(O)CC2)nc(Nc2ccc3c(ccn3Cc3ccccc3)c2)n1` (stereo unspecified) as the compound, how does the max response (CRL-7250) read?
Answer: 1.87%

Question: And the Potency (HEK293)?
Answer: 20.9 µM (active)

Question: And the outcome (HaCat)?
Answer: inactive

Question: For `CCCNC(=O)NS(=O)(=O)c1ccc(Cl)cc1`, which Potency (GB4) is on record?
Answer: inactive

Question: What about the Potency (HB3) of the same compound?
Answer: inactive

Question: What about the Potency (ICS) of the same compound?
Answer: inactive

Question: And the outcome (JCK)?
Answer: inactive

Question: What about the Potency (N140) of the same compound?
Answer: inactive

Question: What about the outcome (P93_24) of the same compound?
Answer: inactive

Question: What about the Potency (P94_40) of the same compound?
Answer: inactive

Question: And the outcome (PAD)?
Answer: inactive

Question: And the outcome (PC15)?
Answer: inactive

Question: What about the Potency (PC26) of the same compound?
Answer: inactive

Question: And the outcome (PC49)?
Answer: inactive

Question: What about the Potency (SC27B) of the same compound?
Answer: inactive

Question: What about the outcome (TAB109) of the same compound?
Answer: inactive

Question: What about the Potency (TAB113) of the same compound?
Answer: inactive

Question: And the Potency (TAB165)?
Answer: inactive

Question: What about the Potency (W2) of the same compound?
Answer: inactive

Question: And the max response (CRL-7250)?
Answer: -0.307%

Question: And the outcome (CRL-7250)?
Answer: inactive

Question: What about the max response (HEK293) of the same compound?
Answer: -0.916%

Question: And the outcome (HEK293)?
Answer: inactive

Question: What about the max response (HaCat) of the same compound?
Answer: -1.01%

Question: And the outcome (HaCat)?
Answer: inactive

Question: And the max response (KB-3-1)?
Answer: -1.87% and 8.57%
